{"source": "PubChem BioAssay (NCI)", "note": "This is part of a sample that, as a whole, favours compounds with a hit. Of some 83,000 tested, about 20% had one in any assay.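 Treatment: one concentration, 48 hours, 96-well format. Scoring: percent growth, with anything below 10 considered active.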 Values without a mark were called inactive. Active and inactive are the calls of the source."}
{"tested_on": "RPMI-8226 leukemia", "assay": "NCI-60 one-dose screen, 48 h (100 = growth as untreated, 0 = no growth, -100 = all killed)", "settings": "10 µM unless noted", "procedure": "Growth inhibition of the RPMI-8226 human tumor cell line is measured as a screen for anti-cancer activity. Cells are grown in 96 well plates and exposed to the test compound for 48 hours. Compounds are tested at a single concentration, which is 10^-5 M for most compounds. The reported endpoint is percent growth (GI% or GIPRCNT), where numbers from 0 - 100% represent growth inhibition, and numbers from -100% - 0 represent cell death. For example, a value of 40 represents 60% growth inhibition. A value of 0 means no net growth occurred over the course of the experiment. A value of -40 indicates 40% of cells at the beginning of the experiment died by the end of the experiment. A value of -100 means all cells are dead at the end of the experiment.\nNCI-60 Human Tumor Cell Lines Screen was performed using the standard one-dose NCI protocol, which is described in more detail at https://dtp.cancer.gov/discovery_development/nci-60/default.htm.\nCompounds with GIPRCNT values below 10 were considered active. Activity score was based on GIPRCNT using the following formula: […]\nScore is 0 for GIPRCNT values of 100 or above, 50 for GIPRCNT values of 0, and 100 for GIPRCNT values of -100."}
{"smiles": "C#CC(F)(F)[C@]1(O)CC[C@H]2[C@@H]3CCC4=CC(=O)CCC4=C3[C@@H](c3ccc(C(C)=O)cc3)C[C@@]21C", "growth": "2% (active)"}
{"smiles": "COc1ccc2c(c1)CC/C(=C\\c1cncc(Br)c1)C2=O", "growth": "8.06% (active)"}
{"smiles": "CCOC(=O)c1c(CN2CCN(C)CC2)nc2ccc(Cl)cc2c1-c1ccccc1", "growth": "25.5%"}
{"smiles": "CC(C)C[C@@H](NC(=O)[C@@H](Cc1ccccc1)NC(=O)c1cnccn1)B1Oc2ccc(C[C@H](NC(=O)[C@H](Cc3ccc4c(c3)OB([C@@H](CC(C)C)NC(=O)[C@@H](Cc3ccccc3)NC(=O)c3cnccn3)O4)NC(=O)[C@@H](N)CC3CCC4OB([C@@H](CC(C)C)NC(=O)[C@@H](CC5CCCCC5)NC(=O)C5CNCCN5)OC4C3)C(=O)NCCCC[C@@H]3NC(=O)[C@@H](Cc4ccccc4)NC(=O)[C@H](CC(=O)O)NC(=O)CNC(=O)[C@H](CCCNC(=N)N)NC3=O)cc2O1", "note": "(stereo not given in full)", "growth": "0.76% (active)"}
{"smiles": "c1ccc(Cn2cc(-c3nc4ccccc4s3)c3cccnc32)cc1", "growth": "99.9%"}
{"smiles": "O=S(=O)(Nc1ccc(NS(=O)(=O)c2ccccc2)c(Cl)c1)c1ccccc1", "growth": "90.8%"}
{"smiles": "COc1ccc(C(=O)COc2cccc(/C=C3\\CSc4ccccc4C3=O)c2)cc1", "growth": "-62.4% (active)"}
{"smiles": "C=CC(COC(c1ccccc1)(c1ccccc1)c1ccccc1)N(CC)CC", "note": "(stereo not given)", "growth": "10.6%"}
{"smiles": "O=C(CCN1C(=O)/C(=C/c2ccc(Cl)cc2)SC1=S)NCCCN1CCOCC1", "growth": "103%"}
{"smiles": "CCN(CC)CCCCNc1c2ccc(Cl)cc2nc2ccc(OC)cc12", "growth": "-33.9% (active)"}
{"smiles": "COc1ccc(-c2nc3ccc(-c4nc5ccc(N6CCN(c7ccncc7)CC6)cc5[nH]4)cc3[nH]2)cc1OC", "growth": "53.5%"}
{"smiles": "CCOC(=O)c1sc2nc(-c3cccc(OC)c3)nc(N3CCOCC3)c2c1C", "growth": "87.8%"}
{"smiles": "N#Cc1cnn(-c2nc3c(Cl)cccc3s2)c1N", "growth": "95.7%"}
{"smiles": "CC(=O)Nc1ccc(-n2c(O)c(/C=N/NC(=O)Cc3ccccc3Nc3c(Cl)cccc3Cl)sc2=S)cc1", "growth": "106%"}
{"smiles": "CS(=O)(=O)c1ccc(-n2nc(-c3ccc(Br)cc3)c3ccccc3c2=O)cc1", "growth": "99.8%"}
{"smiles": "CCOC(=O)c1sc(Nc2ccc(Cl)cc2)nc1C", "growth": "7.4% (active)"}
{"smiles": "COc1cc(/C=C/c2cc(/C=C/c3ccc(O)c(OC)c3)n(-c3c(C)cccc3C)c(=O)n2)ccc1O", "growth": "-27.4% (active)"}
{"smiles": "CCOC(=O)c1sc2nc(-c3cccc(O)c3)nc(N3CCOCC3)c2c1C", "growth": "55.4%"}
{"smiles": "COc1cc(/C=C/C(=O)c2ccc(O)c(CN3CCN(c4cc5c(cc4F)c(=O)c(C(=O)O)cn5C4CC4)CC3)c2)cc(OC)c1OC", "growth": "-3.9% (active)"}
{"smiles": "COc1ccc(S(=O)(=O)N2CC3(COC3)C2)cc1NC(=O)c1[nH]c(C)c2c1CCCCC2=O", "growth": "25.8%"}
{"smiles": "CC(=O)c1nc2ccccc2n1CC(=O)c1cccc(Cl)c1", "growth": "-11.8% (active)"}
{"smiles": "CC(=O)OC[C@H]1O[C@H](OC(C)=O)[C@H](NC(=O)/C=C/CCl)[C@@H](OC(C)=O)[C@@H]1OC(C)=O", "growth": "71.7%"}
{"smiles": "C#CC(F)(F)[C@]1(O)CC[C@H]2[C@@H]3CCC4=CC(=O)CCC4=C3[C@@H](c3ccc(C4CC4)cc3)C[C@@]21C", "growth": "-42.5% (active)"}
{"smiles": "CC1=C[C@H]2c3c(c(O)c(O)c4oc(-c5ccccc5)cc(=O)c34)[C@H](c3cc(O)c(O)c4oc(-c5ccccc5)cc(=O)c34)[C@H]2C(C)(C)C1", "growth": "7.2% (active)"}
{"smiles": "c1ccc2[nH]c(-c3ccc(Nc4nc(N5CCCC5)nc5[nH]ncc45)cc3)nc2c1", "growth": "-34.4% (active)"}
{"smiles": "O=C1/C(=C/c2ccc3c(c2)OCO3)SC(=S)N1CCc1ccc(O)cc1", "growth": "89.8%"}
{"smiles": "COc1ccc(-n2nc(C)c3c(Nc4ccc(NC(=O)Nc5cc(C(F)(F)F)ccc5F)cc4)ncnc32)cc1", "growth": "4.77% (active)"}
{"smiles": "CCOC(=O)c1cc(C(=O)c2ccc(O)c(O)c2)n2ccc(-c3ccn4c(C(=O)c5ccc(O)c(O)c5)cc(C(=O)OCC)c4c3)cc12", "growth": "74.4%"}
{"smiles": "CCOc1ccc(C(C)=O)cc1NC(=O)c1cccc(-c2nnn(CC)n2)c1", "growth": "22.4%"}
{"smiles": "O=C1Nc2cc(-c3ccc(O)cc3)ccc2/C1=C/c1ccc[nH]1", "growth": "3.47% (active)"}
{"smiles": "Cc1ccc(NC(=O)C2CCC(CN3CCN(C)CC3)CC2)cc1Nc1nccc(-c2cccnc2)n1", "note": "(stereo not given)", "growth": "96.6%"}
{"smiles": "COc1cc(C)c(C2C(C#N)=C(N)Oc3n[nH]c(-c4cccs4)c32)cc1C(C)C", "note": "(stereo not given)", "growth": "87.5%"}
{"smiles": "COc1cccc(-c2nc3sccn3c2-c2ccnc(NCCCNS(=O)(=O)c3cccc(F)c3)c2)c1", "growth": "-19.9% (active)"}
{"smiles": "COc1ccc(Nc2cc(C)nc(N3CCN(c4ccnc5cc(Cl)ccc45)CC3)n2)cc1", "growth": "16.2%"}
{"smiles": "CN(C)c1ccc(NC(=O)c2ccc(/C=C/C(=O)c3ncc[nH]3)cc2)cc1", "growth": "-4.78% (active)"}
{"smiles": "O=C(N=Nc1c(O)[nH]c2ccc(Br)cc12)c1cc(-c2ccccc2)on1", "growth": "105%"}
{"smiles": "CC[C@@H](C(=O)[C@@H](C)[C@@H](O)[C@H](C)[C@@H]1O[C@@H]([C@@H](CC)C(=O)O)CC[C@@H]1C)[C@H]1OC2(C=C[C@@H](O)[C@]3(CC[C@@](C)([C@H]4CC[C@](O)(CC)[C@H](C)O4)O3)O2)[C@H](C)C[C@@H]1C", "note": "(stereo not given in full)", "growth": "-36.1% (active)"}
{"smiles": "CCc1nnc(CNc2ccc(Cl)cc2)o1", "growth": "103%"}
{"smiles": "NC(=NCCCOc1ccc(Cl)cc1)Nc1ccc(C(F)(F)F)cc1", "growth": "-1.68% (active)"}
{"smiles": "CC/C=C\\C[C@H]1C/C=C2/C(=O)C=C[C@H]2C/C=C\\CCCC(=O)O1", "growth": "-10% (active)"}
